Test results from PubChem BioAssay (NCI).
Compounds without any hit were thinned out: in the full panel of roughly 83,000, 20% have a hit.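 Cells were grown in 96-well plates and exposed to the test compound at a single concentration for 48 hours; results are reported as percent growth, with values below 10 considered active.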 Unmarked numbers belong to inactive results. Activity calls are given as the source filed them.

Experiments:
Assay in all cases: NCI-60 one-dose screen, 48 h (100 = growth as untreated, 0 = no growth, -100 = all killed)
Details in all cases: 10 µM unless noted
[1] = test system: HCT-15 colon
[2] = test system: HT29 colon
[3] = test system: SNB-75 CNS
[4] = test system: SNB-19 CNS
[5] = test system: U251 CNS
[6] = test system: SK-MEL-5 melanoma
[7] = test system: UACC-62 melanoma
[8] = test system: LOX IMVI melanoma
[9] = test system: SK-MEL-28 melanoma

Cc1cn(-c2cc(NC(=O)c3ccc(C)c(Nc4nccc(-c5cnccn5)n4)c3)cc(C(F)(F)F)c2)cn1
growth [1]: 82%
growth [2]: 19.7%
growth [3]: 88.2%
growth [4]: 74.5%
growth [5]: 39.8%
growth [6]: 57.9%
growth [7]: 26.4%
growth [8]: 63.3%
growth [9]: 31.3%

CCN1CCN(c2cc(C)nc(N(CCCNc3ccnc4cc(Cl)ccc34)Cc3cccs3)n2)CC1
growth [1]: 3.14% (active)
growth [2]: 1.82% (active)
growth [3]: -5.92% (active)
growth [4]: 12.5%
growth [5]: 0.735% (active)
growth [6]: -97.4% (active)
growth [7]: -19.8% (active)
growth [8]: -73.5% (active)
growth [9]: -65.9% (active)

CCN(CC)CCOc1ccc(/C(=C(\C)c2ccc(Cl)cc2)c2ccc(Cl)cc2)cc1
growth [1]: 21.7%
growth [2]: 8.96% (active)
growth [3]: 116%
growth [4]: 79.3%
growth [5]: 54%
growth [6]: 38%
growth [7]: 88.4%
growth [8]: 35.4%
growth [9]: 75.6%

CCCC(=O)OCC1OC(n2cnc3c(=S)nc[nH]c32)C(OC(=O)CCC)C1OC(=O)CCC (configuration not stated)
growth [1]: 56.4%
growth [2]: 35.9%
growth [3]: 52.9%
growth [4]: 74.4%
growth [5]: 87.6%
growth [6]: 38.6%
growth [7]: 13.7%
growth [8]: 11.7%
growth [9]: 98.2%

CC(C)[C@@H](C)/C=C/[C@@H](C)[C@H]1CCC2=C3C=CC4=CC(=O)CC[C@]4(C)[C@H]3CC[C@@]21C
growth [1]: 99.7%
growth [2]: 74.3%
growth [3]: 96.7%
growth [4]: 100%
growth [5]: 88.7%
growth [6]: 89.5%
growth [7]: 94.9%
growth [8]: 101%
growth [9]: 113%

ClCc1ccc(-c2ccc(Cn3cnc4c(Cl)nc(Cl)nc43)cc2)cc1
growth [1]: -44.3% (active)
growth [2]: 0.0492% (active)
growth [3]: -26.9% (active)
growth [4]: 0.603% (active)
growth [5]: -79.2% (active)
growth [6]: -67.7% (active)
growth [7]: -13.6% (active)
growth [8]: -70.8% (active)
growth [9]: -29.4% (active)

C#Cc1cccc(Nc2ncnc3cc(OC)c(OCCCCCCC(=O)NO)cc23)c1
growth [1]: 7.16% (active)
growth [2]: -13.4% (active)
growth [3]: 2.04% (active)
growth [4]: 7.79% (active)
growth [5]: -58.1% (active)
growth [6]: -91.4% (active)
growth [7]: -78.3% (active)
growth [8]: -89.3% (active)
growth [9]: -29.5% (active)

O=C(N/N=C/c1ccc(Cl)cc1)c1cc(-c2cc3ccccc3o2)nn1-c1ccccc1
growth [1]: 93%
growth [2]: 107%
growth [3]: 86.5%
growth [4]: 94.5%
growth [5]: 96%
growth [6]: 56.3%
growth [7]: 83.7%
growth [8]: 84.7%
growth [9]: 99.7%

Cc1cc(N2CCCC2)nc(N(CCCNc2ccnc3cc(Cl)ccc23)Cc2ccc3c(c2)OCO3)n1
growth [1]: 3.01% (active)
growth [2]: -23.9% (active)
growth [3]: 3.65% (active)
growth [4]: 23.5%
growth [5]: -9.48% (active)
growth [6]: -96.8% (active)
growth [7]: -32.9% (active)
growth [8]: -78.3% (active)
growth [9]: -82% (active)

C[N+](C)(CCOC(c1ccccc1)c1ccccc1)CC(=O)OCc1ccccc1
growth [1]: 99.3%
growth [2]: 101%
growth [3]: 76%
growth [4]: 106%
growth [5]: 106%
growth [6]: 98.1%
growth [7]: 104%
growth [8]: 101%
growth [9]: 106%

O=C(O)c1ccc2c(c1)nc(Nc1cccc(Cl)c1)c1ccncc12
growth [1]: 5.48% (active)
growth [2]: 19.2%
growth [3]: -25.6% (active)
growth [4]: 13.5%
growth [5]: -24.6% (active)
growth [6]: -64.9% (active)
growth [7]: -50.4% (active)
growth [9]: 3.16% (active)

C[C@@H](Nc1cc(F)cc(F)c1)c1cc(C(=O)N(C)C)cc2c(=O)cc(N3CCOCC3)oc12
growth [1]: 84%
growth [2]: 23.9%
growth [3]: -8.61% (active)
growth [4]: 64.1%
growth [5]: 61.4%
growth [6]: 73.2%
growth [7]: 11.3%
growth [8]: 48.2%
growth [9]: 46.3%

Cc1ccc2oc(=O)cc(-c3cc(-c4cc5ccccc5oc4=O)nc(N)c3C#N)c2c1
growth [1]: 91.1%
growth [2]: 68.3%
growth [3]: 34%
growth [4]: 75.8%
growth [5]: 54.3%
growth [6]: 60.8%
growth [7]: 81.5%
growth [8]: 78.2%
growth [9]: 76.7%

NC1(c2ccc(-c3nc4ccn5c(=O)[nH]nc5c4cc3-c3ccccc3)cc2)CCC1
growth [1]: 15.2%
growth [2]: -7.85% (active)
growth [3]: -8.24% (active)
growth [4]: 18.1%
growth [5]: -3.88% (active)
growth [6]: -85.7% (active)
growth [7]: 47.5%
growth [8]: -57.6% (active)
growth [9]: -66.7% (active)

Cc1cc(Oc2ccccc2)ccc1Nc1ncnc2ccc(-c3cnc(Cl)c(NS(C)(=O)=O)c3)cc12
growth [1]: 21.6%
growth [2]: 15.8%
growth [3]: 0.0921% (active)
growth [4]: 32.4%
growth [5]: 29.4%
growth [6]: -25.3% (active)
growth [7]: 10.5%
growth [8]: -3.68% (active)
growth [9]: 7.7% (active)

Clc1ccc(Nc2nccc(Nc3ccc4[nH]ncc4c3)n2)cc1
growth [1]: 40.5%
growth [2]: 16.6%
growth [3]: 67.6%
growth [4]: 78.1%
growth [5]: 58.8%
growth [6]: 25.9%
growth [7]: 33.5%
growth [8]: 44.9%
growth [9]: 80%

CN1CCN(CCOc2cc(OC3CCOCC3)c3c(Nc4c(Cl)ccc5c4OCO5)ncnc3c2)CC1
growth [1]: 54.6%
growth [2]: 7.45% (active)
growth [3]: -17.7% (active)
growth [4]: 54.6%
growth [5]: 67.3%
growth [6]: 87.4%
growth [7]: 99.6%
growth [8]: 15.5%
growth [9]: 104%
